# Source: PubChem BioAssay (NCATS)
# Several values for one entry are separate records, joined by “and”; a condition that tells them apart may be missing. Equal entries are not always repeated. A number with no mark means an inactive call. Records with an inconclusive call do not appear. Activity calls are given as the source filed them. Calls come from the whole dose curve; as a rule, active = well fitted curve in the direction sought with a large enough effect; inconclusive = small, poorly fitted or top-dose-only effect, or another doubt; inactive = no such curve, though single readings can be large; an effect the other way counts as inactive or inconclusive.
# Tests used:
# [1] = target: T1, Hexokinase-4 (Homo sapiens) + Glucokinase regulatory protein (Homo sapiens) (UniProt P35557+Q14397); experiment: qHTS assay for inhibitors of recombinant human GCK-GKRP interaction: Diaphorase-coupled assay (AID 743205)
# T1 sequence (P35557 whole entry, looked up): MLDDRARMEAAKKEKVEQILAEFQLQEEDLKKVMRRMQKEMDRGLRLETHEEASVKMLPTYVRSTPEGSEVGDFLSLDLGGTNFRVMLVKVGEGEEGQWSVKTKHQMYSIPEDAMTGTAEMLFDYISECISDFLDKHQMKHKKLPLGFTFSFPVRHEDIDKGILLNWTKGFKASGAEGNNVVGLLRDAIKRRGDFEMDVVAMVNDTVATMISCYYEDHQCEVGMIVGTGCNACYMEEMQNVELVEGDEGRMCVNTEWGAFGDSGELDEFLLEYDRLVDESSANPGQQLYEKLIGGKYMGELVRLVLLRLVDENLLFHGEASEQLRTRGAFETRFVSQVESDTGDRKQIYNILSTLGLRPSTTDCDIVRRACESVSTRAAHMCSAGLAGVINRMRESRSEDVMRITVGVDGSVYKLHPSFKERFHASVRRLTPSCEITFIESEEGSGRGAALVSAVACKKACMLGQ
# T1 sequence (Q14397 whole entry, looked up): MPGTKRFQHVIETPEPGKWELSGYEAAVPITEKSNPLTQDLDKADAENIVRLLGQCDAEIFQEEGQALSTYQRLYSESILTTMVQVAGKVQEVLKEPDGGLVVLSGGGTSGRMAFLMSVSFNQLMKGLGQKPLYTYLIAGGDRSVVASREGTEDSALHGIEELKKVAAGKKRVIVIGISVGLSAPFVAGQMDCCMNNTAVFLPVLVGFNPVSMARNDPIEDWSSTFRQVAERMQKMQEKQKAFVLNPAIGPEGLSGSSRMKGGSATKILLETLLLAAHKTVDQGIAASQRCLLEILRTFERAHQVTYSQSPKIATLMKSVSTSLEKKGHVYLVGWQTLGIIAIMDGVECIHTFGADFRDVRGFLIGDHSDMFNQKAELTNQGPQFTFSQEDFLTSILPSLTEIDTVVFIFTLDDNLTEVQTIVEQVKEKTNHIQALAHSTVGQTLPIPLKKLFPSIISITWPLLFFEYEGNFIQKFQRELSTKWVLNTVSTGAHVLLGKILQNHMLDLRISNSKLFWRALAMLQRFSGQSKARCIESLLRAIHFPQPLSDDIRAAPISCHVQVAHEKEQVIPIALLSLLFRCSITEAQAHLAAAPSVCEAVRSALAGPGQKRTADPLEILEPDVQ
# Procedure, shortened: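 Signal derives from resorufin generated by diaphorase, linked to GCK turnover of glucose (5 mM) and ATP (0.4 mM). Enzyme complex was added after a 20-minute compound preincubation and monitored for 30 minutes.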
# [2] = target: T1, Hexokinase-4 (Homo sapiens) + Glucokinase regulatory protein (Homo sapiens); experiment: qHTS assay for inhibitors of recombinant human GCK-GKRP interaction: ADP-Glo assay (AID 743206);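 note: plate controls were DMSO plus enzyme for no effect and no enzyme for full effect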
# Procedure, shortened: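 GST-GCK and FLAG-GKRP (15 nM each in the dispensed mix, with 2 uM S6P) react with 0.4 mM ATP and 5 mM glucose (final) in Hepes pH 7.6 for 60 min at room temperature. ADP is measured by ADP-Glo luminescence.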
# [3] = target: T1, Hexokinase-4 (Homo sapiens) + Glucokinase regulatory protein (Homo sapiens); experiment: qHTS assay for inhibitors of recombinant human GCK-GKRP interaction: HTRF assay (AID 743207);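 note: 0% = DMSO with GCK present and -100% = DMSO wells lacking GCK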
# Procedure, shortened: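 Titration screening format: recombinant GST-GCK and FLAG-GKRP at 5 nM, S6P at 2 uM, labelled anti-tag antibodies, 60 min at RT, dual-wavelength HTRF readout.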
# [4] = qHTS Assay for Identifying Gametocytocidal Compounds (AID 743244); note: potency is the fitted concentration of half-maximal effect;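 for max response: % is set by controls: 0 for no effect and ±100 for the full control effect; actives lower the fluorescent signal which means gametocytes are killed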; settings: P. falciparum 3D7 stage III-V gametocytes, alamarBlue, 72 h; max response: hits give low values
# Procedure, shortened: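 3D7 gametocytes, stages III–V, 20,000/well; cpd 72 h, 37 °C/5% CO2; + alamarBlue 24 h; fluor. Ex 525/Em 598.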
# [5] = qHTS assay for cell viability of HEK293 cells (AID 743288); settings: ATP luminescence (CellTiter-Glo), 18 h, hits give low values; note: % is set by controls: 0 for no effect and ±100 for the full control effect; nearly all actives have a fitted effect of over 50% in size
# Procedure, shortened: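 Luminescent ATP quantitation served as the viability read-out. Cells (parental HEK293, 2,000/well) received compounds after at least 5 h at 37 C and were exposed for 18 h before a 30 min room-temperature reagent step.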
# [6] = qHTS assay for cell viability of the p53RE-bla HCT-116 cell line (AID 743292); note: % is set by controls: 0 for no effect and ±100 for the full control effect; nearly all actives have a fitted effect of over 55% in size
# Procedure, shortened: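 HCT-116 p53RE-bla cells seeded 4,000/well; 5 h at 37 C; compound (DMSO) added; 16 h at 37 C; CellTiter-Glo added, 30 min RT; luminescence read.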
compound,measurement,setting,value
CC(=O)OCC(=O)[C@@]1(O)CC[C@H]2[C@@H]3CCC4=CC(=O)CC[C@]4(C)[C@H]3C(=O)C[C@@]21C,outcome,[1],inactive
same,outcome,[2],inactive
same,outcome,[3],inactive
same,max response,[4],-5.84%
OCCN1CCN(CCCN2c3ccccc3Sc3ccc(Cl)cc32)CC1,outcome,[1],inactive
same,outcome,[2],inactive
same,outcome,[3],inactive
CSc1ccc2c(c1)N(CCC1CCCCN1C)c1ccccc1S2 (stereo unspecified),outcome,[1],inactive
same,outcome,[2],inactive
same,outcome,[3],inactive
same,Potency,[4],2.51 µM (active)
CC1=C(CC(=O)O)c2cc(F)ccc2/C1=C\c1ccc(S(C)=O)cc1 (stereo unspecified),outcome,[1],inactive
same,outcome,[2],inactive
same,outcome,[3],inactive
same,max response,[4],-9.81% and 32%
CN(C)CCC=C1c2ccccc2CCc2ccccc21,outcome,[1],inactive
same,max response,[5],-2.39% and -37.1%
same,Potency,[6],inactive
CN(C)CCCN1c2ccccc2Sc2ccc(Cl)cc21,outcome,[1],inactive
same,max response,[5],-23.7%
same,Potency,[6],inactive
C=CCn1c(=O)n([C@@H]2O[C@H](CO)[C@@H](O)[C@H]2O)c2nc(N)[nH]c(=O)c21,max response,[4],7.63%
O=C(O)CC(O)C(=O)O (stereo unspecified),max response,[4],-0.517%
CCCOC(=O)c1ccccc1,max response,[4],-2.44%
c1ccc(CN(CC2=NCCN2)c2ccccc2)cc1,max response,[4],-10.1%
CCOc1ccc2ccccc2c1C(=O)N[C@@H]1C(=O)N2[C@@H]1SC(C)(C)[C@@H]2C(=O)O,max response,[4],-1.05%
OC[C@H]1O[C@@H](O[C@@H]2[C@@H](CO)O[C@](O)(CO)[C@H]2O)[C@H](O)[C@@H](O)[C@H]1O,max response,[4],-3.99%
C[C@H](NC(CCc1ccccc1)C(=O)O)C(=O)N1CCC[C@H]1C(=O)O (stereo partly specified),max response,[4],7.34%
C[C@@H]1C[C@H]2[C@@H]3C[C@H](F)C4=CC(=O)C=C[C@]4(C)[C@@]3(F)[C@@H](O)C[C@]2(C)[C@@]1(O)C(=O)CO,max response,[4],2.1%
CN1[C@@H]2CC(OC(=O)[C@H](CO)c3ccccc3)C[C@H]1[C@@H]1O[C@@H]12 (stereo partly specified),max response,[4],9.71% and 1.92%
O=C(O)[C@@H]1CSCN1,max response,[4],-11.5%
Cc1ccc(C(C)C)cc2c(C)ccc1-2,max response,[4],3.45%
CN(C)CCN(Cc1ccccc1)c1ccccn1,max response,[4],-8.07%
O=S(=O)(O)c1cc(I)c(O)c2ncccc12,max response,[4],5.64%
CC1(C)CO[C@@H](CC(=O)O)CN1,max response,[4],28.1%
C/C(=C(\CCOP(=O)(O)O)SC(=O)c1ccccc1)N(C=O)Cc1cnc(C)nc1N,max response,[4],7.95%
CN1[C@@H]2CC[C@H]1CC(OC(=O)C(O)c1ccccc1)C2 (stereo partly specified),max response,[4],-8.53% and 3.5% and -4.14%
Cc1ncc([N+](=O)[O-])n1CC(O)CCl (stereo unspecified),max response,[4],22.3%
OCC(CO)N[C@H]1C[C@](O)(CO)[C@@H](O)[C@H](O)[C@H]1O,max response,[4],7.19%
NC1[C@H]2CN(c3nc4c(cc3F)c(=O)c(C(=O)O)cn4-c3ccc(F)cc3F)C[C@@H]12 (stereo partly specified),max response,[4],-0.422%
O=c1cc[nH]c(=S)[nH]1,max response,[4],12.7%
C[C@@H]1CC[C@@]2(OC1)O[C@H]1C[C@H]3[C@@H]4CC[C@H]5C[C@@H](O)CC[C@]5(C)[C@H]4CC(=O)[C@]3(C)[C@H]1[C@@H]2C,max response,[4],-9.03%
NC(=O)NNc1ccccc1,max response,[4],5.12% and -3.42%
O=C(O)c1ccccc1-c1ccc(C(F)(F)F)cc1,max response,[4],-6.58%
OCC(O)CN1CCN(c2ccccc2)CC1 (stereo unspecified),max response,[4],-0.192%
CC(C)(C)C(=O)NCCCC(=O)O,max response,[4],2.51%
CC(C)c1c(C(=O)Nc2ccccc2)c(-c2ccccc2)c(-c2ccc(F)cc2)n1CC[C@@H](O)C[C@@H](O)CC(=O)O,max response,[4],-14.7%
O=Cc1ccccc1C=O,max response,[4],-3.58%
O=C(O)c1ccccn1,max response,[4],-0.573%
C[C@@H]1CN(c2c(F)c(F)c3c(=O)c(C(=O)O)cn(C4CC4)c3c2F)C[C@H](C)N1,max response,[4],12.6%
N[C@@H](CSCCCO)C(=O)O,max response,[4],-2.32%
O=c1cc(CO)occ1O,max response,[4],1.55% and -0.506%
Cc1cc(O)cc2c1O[C@](C)(CCC[C@H](C)CCC[C@H](C)CCCC(C)C)CC2,max response,[4],-2.34% and 0.0933%
Nc1nc2c(ncn2CCC(CO)CO)c(=O)[nH]1,max response,[4],-1.67%
N[C@H](C(=O)O)c1ccc(O)cc1,max response,[4],-1.91%
CC1CC(OC(=O)C(O)c2ccccc2)CC(C)(C)N1C (stereo unspecified),max response,[4],12.1% and 4.11%
